In PubChem BioAssay (Tox21):
Values joined by “and” are separate entries in the source; they are usually repeats but may differ in a detail not shown here. Identical values can stand only once. Records with an inconclusive call do not appear. Active and inactive are the calls of the source. Unless noted, calls come from the whole dose curve.

Legend:
[1] = Nuclear factor erythroid 2-related factor 2/antioxidant responsive element (Nrf2/ARE) small molecule agonists: luciferase reporter gene qHTS assay in human keratinocytes (AID 1919969); note: nearly all actives have a fitted effect of over 35% in size; note: potency is the fitted concentration of half-maximal effect
[2] = target: Gonadotropin-releasing hormone receptor (Homo sapiens) (UniProt P30968); test: Human gonadotropin-releasing hormone receptor (GnRHR) small molecule agonists, calcium flux assay in GnRHR-HEK293 cells (AID 1920063); note: nearly all actives have a fitted effect of over 35% in size
Gonadotropin-releasing hormone receptor (Homo sapiens), sequence (P30968 whole entry, looked up): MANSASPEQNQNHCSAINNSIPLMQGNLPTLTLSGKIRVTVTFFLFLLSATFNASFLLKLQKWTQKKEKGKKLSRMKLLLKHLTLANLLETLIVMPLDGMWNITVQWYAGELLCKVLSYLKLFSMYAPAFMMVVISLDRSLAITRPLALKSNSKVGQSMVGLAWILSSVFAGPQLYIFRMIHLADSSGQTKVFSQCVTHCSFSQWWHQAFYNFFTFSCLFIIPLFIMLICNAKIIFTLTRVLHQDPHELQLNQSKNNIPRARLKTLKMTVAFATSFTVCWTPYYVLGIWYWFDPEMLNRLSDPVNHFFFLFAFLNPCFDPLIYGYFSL
How it was run: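 Agonist activity was measured as intracellular calcium flux in HEK293 cells engineered to stably express human GnRHR. After dye loading for 1 hour at 37 C, compounds in DMSO were added and fluorescence was followed for 3 minutes.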

[3] = target: KiSS-1 receptor (Homo sapiens) (UniProt Q969F8); test: Human kisspeptin (KISS1R) small molecule agonists, calcium flux assay in KISS1R-HEK293 cells (AID 1920064; active = well fitted activation curve with a large enough effect in the repeat runs)
KiSS-1 receptor (Homo sapiens), sequence (Q969F8 whole entry, looked up): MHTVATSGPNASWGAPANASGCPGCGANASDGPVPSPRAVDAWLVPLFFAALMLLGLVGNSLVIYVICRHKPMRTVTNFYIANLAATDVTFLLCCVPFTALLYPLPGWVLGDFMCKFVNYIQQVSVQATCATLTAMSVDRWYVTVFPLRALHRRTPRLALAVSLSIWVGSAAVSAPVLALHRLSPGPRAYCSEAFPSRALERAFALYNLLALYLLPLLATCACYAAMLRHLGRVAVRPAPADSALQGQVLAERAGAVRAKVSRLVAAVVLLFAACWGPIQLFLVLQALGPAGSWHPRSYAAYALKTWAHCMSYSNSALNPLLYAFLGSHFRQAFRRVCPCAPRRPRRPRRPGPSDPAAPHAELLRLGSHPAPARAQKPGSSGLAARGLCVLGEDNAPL
How it was run: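 Agonist activity is monitored as intracellular calcium rise in engineered HEK293 cells carrying human KISS1R. Cells are dye-loaded for 1 h at 37 C before compound addition, and fluorescence is recorded for 3 min.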

[4] = G protein-coupled receptor (GPCR) small molecule agonists, calcium flux assay: HEK293 wild type cell line counter screen (AID 1920065)
How it was run: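 Seed cells, incubate 18 h (37 C, 5% CO2); add calcium dye, 1 h at 37 C; pin-transfer compounds, ATP control or DMSO; read fluorescence 480/540 nm each second for 3 min.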

[5] = p53 small molecule agonists, cell-based qHTS assay with human liver microsomes (AID 1963577);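 note: p53 response element beta-lactamase reporter cells with liver microsomes plus NADPH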
How it was run: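 In this qHTS, p53 response-element beta-lactamase cells receive test compound together with a microsome/NADPH activating system (0.5 mg/mL final each) and are incubated 16 h at 37 C before LiveBLAzer fluorescence detection.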

[6] = p53 small molecule agonists, cell-based qHTS assay with human liver microsomes: qHTS cell viability counter screen (AID 1963579); note: nearly all actives have a fitted effect of over 45% in size
How it was run: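 Metabolically activated exposure: compounds, human liver microsomes and NADPH (0.5 mg/mL final apiece) were added to p53RE-bla cells seeded 5 h earlier, left 16 h at 37 C, and then assessed for viability by CellTiter-Glo luminescence.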

[7] = p53 small molecule agonists, cell-based qHTS assay with rat liver microsomes: qHTS cell viability counter screen (AID 1963580); note: nearly all actives have a fitted effect of over 45% in size; note: potency is the fitted concentration of half-maximal effect
How it was run: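 Counter screen for cytotoxicity under metabolic activation: rat liver microsomes and NADPH, 0.5 mg/mL final each, added with compounds to p53RE-bla HCT-116 cells; 16 h at 37 C, then ATP luminescence read.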

[8] = p53 small molecule agonists, cell-based qHTS assay (AID 1963582; active = well fitted activation curve with a large enough effect in the signal ratio in the repeat runs, not every such curve was filed as active; the % refers to the signal ratio)
How it was run: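 Cells carrying a p53-responsive bla reporter are treated with test compounds for 16 h at 37 C; beta-lactamase activity is then detected with LiveBLAzer B/G FRET substrate after 2 h at room temperature.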

[9] = target: 5-hydroxytryptamine receptor 2A (Homo sapiens) (UniProt P28223); test: 5-hydroxytryptamine receptor 2A (HTR2A) small molecule antagonists, cell-based qHTS assay (AID 1963586); note: nearly all actives have a fitted effect of over 45% in size
5-hydroxytryptamine receptor 2A (Homo sapiens), sequence (P28223 whole entry, looked up): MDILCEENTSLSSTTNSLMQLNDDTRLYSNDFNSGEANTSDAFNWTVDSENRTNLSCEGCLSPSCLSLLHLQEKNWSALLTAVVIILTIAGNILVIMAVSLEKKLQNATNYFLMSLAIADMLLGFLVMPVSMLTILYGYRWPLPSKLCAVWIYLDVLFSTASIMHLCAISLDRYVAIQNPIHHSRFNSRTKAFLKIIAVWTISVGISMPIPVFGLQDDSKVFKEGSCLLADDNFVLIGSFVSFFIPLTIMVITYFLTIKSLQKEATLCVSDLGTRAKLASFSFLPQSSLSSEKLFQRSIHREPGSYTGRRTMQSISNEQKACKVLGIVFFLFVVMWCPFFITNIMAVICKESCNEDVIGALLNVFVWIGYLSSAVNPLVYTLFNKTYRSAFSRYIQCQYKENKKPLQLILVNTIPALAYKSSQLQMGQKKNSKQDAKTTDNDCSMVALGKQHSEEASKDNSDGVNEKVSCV
How it was run: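 CHO cells stably expressing human HTR2A were plated for 18 h at 37 C, then loaded with calcium dye for 1 h. Compounds were preincubated 5 min at room temperature before DOI (4 nM solution) was added. Kinetic fluorescence was read for 3 min.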

[10] = target: 5-hydroxytryptamine receptor 2A (Homo sapiens) (UniProt P28223); test: 5-hydroxytryptamine receptor 2A (HTR2A) small molecule agonists, cell-based qHTS assay (AID 1963587); note: nearly all actives have a fitted effect of over 30% in size
How it was run: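 HTR2A-CHO cells, plated 18 h at 37 C/5% CO2, dye-loaded 1 h at 37 C; compounds in DMSO added by pin tool (agonist mode). Intracellular calcium flux read as kinetic fluorescence on FDSS over 2 min at 1 s intervals.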

[11] = target: Muscarinic acetylcholine receptor M1 (Homo sapiens) (UniProt P11229); test: Cholinergic receptor muscarinic 1 (CHRM1) small molecule antagonists, cell-based qHTS assay (AID 1963588); note: nearly all actives have a fitted effect of over 40% in size
Muscarinic acetylcholine receptor M1 (Homo sapiens), sequence (P11229 whole entry, looked up): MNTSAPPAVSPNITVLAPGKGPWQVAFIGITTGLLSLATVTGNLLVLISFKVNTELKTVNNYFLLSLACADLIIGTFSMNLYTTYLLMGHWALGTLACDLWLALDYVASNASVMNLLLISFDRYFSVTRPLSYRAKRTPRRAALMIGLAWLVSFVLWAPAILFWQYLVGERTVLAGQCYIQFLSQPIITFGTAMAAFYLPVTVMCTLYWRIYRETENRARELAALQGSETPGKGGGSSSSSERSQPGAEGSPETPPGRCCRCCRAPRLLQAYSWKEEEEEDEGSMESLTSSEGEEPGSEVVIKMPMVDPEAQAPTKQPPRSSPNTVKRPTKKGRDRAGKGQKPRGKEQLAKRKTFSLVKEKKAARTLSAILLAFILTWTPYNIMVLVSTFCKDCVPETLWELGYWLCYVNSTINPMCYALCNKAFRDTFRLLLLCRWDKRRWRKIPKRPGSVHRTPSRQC
How it was run: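 Compounds were tested at 15 concentrations in three independent runs. Dye-loaded CHRM1-CHO cells were exposed 5 min at room temperature before stimulation by acetylcholine added at 50nM. Intracellular calcium was read kinetically on FDSS for 3 min.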

[12] = target: Muscarinic acetylcholine receptor M1 (Homo sapiens) (UniProt P11229); test: Cholinergic receptor muscarinic 1 (CHRM1) small molecule agonists, cell-based qHTS assay (AID 1963589); note: nearly all actives have a fitted effect of over 35% in size
How it was run: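 Cells were plated and incubated 18 h at 37 C/5% CO2, loaded with calcium dye for 1 h at 37 C, then treated with compounds in DMSO. Fluorescence was recorded kinetically at 1 sec intervals.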

[13] = target: Beta-2 adrenergic receptor (Homo sapiens) (UniProt P07550); test: Adrenergic beta2 receptor (ADRB2) small molecule antagonists, cell-based qHTS assay (AID 1963592); note: series mostly up to about 92 µM; nearly all actives have a fitted effect of over 50% in size
Beta-2 adrenergic receptor (Homo sapiens), sequence (P07550 whole entry, looked up): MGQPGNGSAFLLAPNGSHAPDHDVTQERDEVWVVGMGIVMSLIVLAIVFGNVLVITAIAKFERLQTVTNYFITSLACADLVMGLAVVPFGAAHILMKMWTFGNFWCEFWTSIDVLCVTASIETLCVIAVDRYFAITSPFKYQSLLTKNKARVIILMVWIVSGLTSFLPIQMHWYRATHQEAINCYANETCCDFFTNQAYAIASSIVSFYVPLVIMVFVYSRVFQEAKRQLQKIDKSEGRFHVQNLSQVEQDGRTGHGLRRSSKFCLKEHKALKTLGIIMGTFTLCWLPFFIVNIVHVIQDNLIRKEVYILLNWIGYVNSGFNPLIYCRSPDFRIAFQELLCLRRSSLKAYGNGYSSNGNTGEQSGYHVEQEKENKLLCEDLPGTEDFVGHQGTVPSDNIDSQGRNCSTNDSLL
How it was run: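 Assay format: CHO-ADRB2 cells, 18-20hr seeding at 37C/5% CO2, then compound plus 1nM isoproterenol agonist mix for 0.5hr RT. Homogeneous time-resolved fluorescence cAMP detection after 1hr, expressed as 665/615 nm ratio.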

[14] = target: Beta-2 adrenergic receptor (Homo sapiens) (UniProt P07550); test: Adrenergic beta2 receptor (ADRB2) small molecule agonists, cell-based qHTS assay (AID 1963593);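 note: CHO cells stably overexpressing human ADRB2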
How it was run: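 CHO cells stably over-expressing ADRB2 were plated overnight at 37C, then dosed with compounds plus a stimulation mix containing 100uM IBMX and 25uM Ro-20-1724 for 0.5hr at room temperature. cAMP was measured by HTRF competition, 1hr.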

[15] = target: D(2) dopamine receptor (Homo sapiens) (UniProt P14416); test: Dopamine D2 receptor (DRD2) small molecule agonists, cell-based qHTS assay (AID 1963594); note: nearly all actives have a fitted effect of over 35% in size
D(2) dopamine receptor (Homo sapiens), sequence (P14416 whole entry, looked up): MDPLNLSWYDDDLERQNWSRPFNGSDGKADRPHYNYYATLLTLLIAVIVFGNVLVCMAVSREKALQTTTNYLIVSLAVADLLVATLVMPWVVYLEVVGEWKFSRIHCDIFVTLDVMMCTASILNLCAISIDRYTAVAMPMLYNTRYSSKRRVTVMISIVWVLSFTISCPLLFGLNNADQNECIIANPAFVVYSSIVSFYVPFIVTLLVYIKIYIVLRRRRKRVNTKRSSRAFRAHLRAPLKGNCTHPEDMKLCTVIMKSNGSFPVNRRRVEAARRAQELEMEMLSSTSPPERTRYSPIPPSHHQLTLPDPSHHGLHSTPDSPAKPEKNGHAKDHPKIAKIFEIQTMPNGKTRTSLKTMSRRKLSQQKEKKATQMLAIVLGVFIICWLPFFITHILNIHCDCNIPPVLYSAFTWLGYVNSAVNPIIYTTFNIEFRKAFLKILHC
How it was run: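 HEK293 cells stably expressing DRD2 were cultured 24 h at 37 C, then given Ro20-1724 (0.1 mM final) and compounds for 10 min at room temperature. NKH477 (200nM) was then added for 30 min. cAMP was read by HTRF.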

[16] = target: D(2) dopamine receptor (Homo sapiens) (UniProt P14416); test: Dopamine D2 receptor (DRD2) small molecule antagonists, cell-based qHTS assay (AID 1963595; active = well fitted inhibition curve with a large enough effect in the signal ratio in the repeat runs, with a control signal flat; the % refers to the signal ratio)
How it was run: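 Antagonism was scored as restored cAMP in HEK293-DRD2 cells. These cells were stimulated with 200 nM NKH477 and 12 nM quinpirole for 30 min at room temperature, in the presence of 0.1 mM Ro20-1724.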

[17] = p53 small molecule agonists, cell-based qHTS assay with rat liver microsomes (AID 1963578)
How it was run: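 Agonist mode in p53RE-bla reporter cells, with compounds co-incubated 16 h at 37 C alongside 0.5 mg/mL rat liver microsomes and 0.5 mg/mL NADPH (final), followed by a 2 h LiveBLAzer detection step.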

[18] = p53 small molecule agonists, cell-based qHTS assay: qHTS cell viability counter screen (AID 1963581); note: nearly all actives have a fitted effect of over 45% in size
How it was run: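 Viability was counter-screened in parallel with the p53 agonist reporter by measuring intracellular ATP luminescence in the same HCT-116 p53RE-bla wells after 16 h compound treatment at 37 C.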

[19] = cAMP Responsive Elements (CRE) small molecule antagonists, cell-based qHTS assay (AID 1963591; active = well fitted inhibition curve with a large enough effect in the signal ratio in the repeat runs, not every such curve was filed as active; the % refers to the signal ratio)
How it was run: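 Cells (CRE-bla HEK 293T, DMEM with 10% dialyzed FBS and 25 mM HEPES) are seeded and incubated 18 h. Compounds are added with NKH477 agonist at 0.25 uM final for 3 h, then FRET substrate for 2 h.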

[20] = cAMP Responsive Elements (CRE) small molecule agonists, cell-based qHTS assay (AID 1963590); note: potency is the fitted concentration of half-maximal effect
How it was run: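 Cells carrying a CRE-driven beta-lactamase reporter (HEK 293T) are seeded, incubated overnight (18 h), and treated with test compounds for 3 h at 37 C; reporter activity is then detected with a FRET substrate after 2 h at room temperature.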
% is set by controls: 0 for no effect and ±100 for the full control effect.

CN(C)C(=O)NC1(c2ccccc2)CCN(CCC[C@]2(c3ccc(Cl)c(Cl)c3)CCCN(C(=O)c3ccccc3)C2)CC1
inactive: activity, positive = activation [1] 6.8% [at 19 µM] | activity change [2] -0.446% [at 11.8 µM, active compounds read high] | activation [3] 0.0463% [at 15.8 µM] | activation [4] 0.0814% [at 11.8 µM] | activation [5] 8.31% [at 13.5 µM] | activity change, negative = cytotoxicity [6] -5.88% [at 13.5 µM] | activity change, negative = cytotoxicity [7] -4.37% [at 13.5 µM] | activation [8] -4.21% [at 13.5 µM] | activity, negative = inhibition [9] 9.02% [at 12.7 µM] | activation [10] 1.46% [at 15.9 µM] | activity, negative = inhibition [11] -18.4% [at 12.6 µM] | activation [12] 0.44% [at 15.8 µM] | activity change, negative = inhibition [13] 9.65% [at 19 µM] | activation [14] 0.625% [at 19 µM] | activation [15] -11.2% [at 19 µM] | activity change, negative = inhibition [16] 3.81% [at 18.9 µM]

Oc1cccc2c(O)cccc12
active: Potency [1] 27.3 µM | Potency [7] 32.4 µM
inactive: Potency [2] | Potency [3] | Potency [4] | Potency [5] | Potency [17] | Potency [18] | Potency [10] | Potency [11] | Potency [12] | Potency [19] | Potency [15] | Potency [16]

CCCOc1ccc2nc(NC(=O)OC)[nH]c2c1
inactive: Potency [2] | Potency [3] | Potency [4] | Potency [5] | Potency [17] | Potency [7] | Potency [9] | Potency [10] | Potency [11] | Potency [12] | Potency [19] | Potency [13] | Potency [15] | Potency [16]
active: Potency [1] 7.5 µM

C=C1CC[C@H](O)CC1=C/C=C1\CCC[C@]2(C)[C@@H]([C@H](C)/C=C/[C@H](C)C(C)C)CC[C@@H]12
inactive: Potency [2] | Potency [3] | Potency [4] | Potency [5] | Potency [6] | Potency [7] | Potency [18] | Potency [13] | Potency [14] | Potency [15] | Potency [16]
active: Potency [1] 21.5 µM and 61.1 µM

CC(O)C#CC(C)O (stereo not given)
active: Potency [1] 21.5 µM
inactive: Potency [2] | Potency [3] | Potency [4] | Potency [5] | Potency [17] | Potency [7] | Potency [9] | Potency [10] | Potency [12] | Potency [20] | Potency [19] | Potency [13] | Potency [15] | Potency [16]

c1cc(OCC2CO2)cc(OCC2CO2)c1 (stereo not given)
inactive: Potency [2] | Potency [3] | Potency [4] | Potency [5] | Potency [17] | Potency [9] | Potency [10] | Potency [11] | Potency [12] | Potency [13] | Potency [15] | Potency [16]
active: Potency [1] 24.1 µM

Cc1nc(Nc2ncc(C(=O)Nc3c(C)cccc3Cl)s2)cc(N2CCN(CCO)CC2)n1
inactive: Potency [1] | Potency [2] | Potency [3] | Potency [4] | Potency [5] | Potency [17] | Potency [7] | Potency [9] | Potency [10] | Potency [11] | Potency [12] | Potency [19] | Potency [14] | Potency [16]
active: Potency [20] 841 nM
